Source: PubChem BioAssay (NCI)
Values joined by “and” are separate entries in the source; they are usually repeats but may differ in a detail not shown here. Equal entries are not always repeated. About 83,000 compounds went through this panel and 20% of them were active in at least one assay; those are over-represented in the sample as a whole.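 For each line, cells grew in 96-well plates with the test compound present at a single concentration for 48 hours.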 Active and inactive are the calls of the source. Rule for the calls: active = growth percent below 10; inactive = the rest.

These compounds were tested on UO-31 renal (assay: NCI-60 one-dose screen, 48 h (100 = growth as untreated, 0 = no growth, -100 = all killed)). Conditions: 10 µM unless noted.
Cc1cc(O)c(C(C)C)cc1N was tested, and the growth was 78% (inactive) and 95.5% (inactive). With COc1ccc2cc3[n+](cc2c1OC)CCc1cc2c(cc1-3)OCO2 the growth was 76.3% (inactive) and 84.2% (inactive). In the case of COc1c(/C(C)=N/N=c2sc(C(C)=O)nn2-c2ccc(Cl)cc2)c(Oc2ccccc2)c(OC)c2occc12, the growth is reported as 75.8% (inactive) and 72.3% (inactive). With OC(COc1cccc2ccccc12)CN1CCN(c2ccc(Cl)cc2)CC1 (stereo not drawn) the growth was 80.2% (inactive) and 63.6% (inactive). For CNc1ccc2nc3ccc(=[N+](C)C)cc-3sc2c1, the growth was 26.7% (inactive) and 33.7% (inactive). CC1=NN(c2ccccc2)C(=O)C1C(=O)c1ccccc1 (stereo not drawn) was tested, and the growth was 90.6% (inactive). In the case of OCCN1CCN(CCO)CC1, the growth is reported as 81.9% (inactive) and 89.7% (inactive) and 86.7% (inactive). In the case of CC1=CCC2CC1C2(C)C (stereo not drawn), the growth is reported as 89% (inactive) and 96.1% (inactive). In the case of COc1cc(/C=N/Nc2nc3c([nH]2)c(=O)n(C)c(=O)n3C)ccc1O, the growth is reported as 86.7% (inactive) and 86.2% (inactive). S=C(S)N1CCCC1 was tested, and the growth was 88.3% (inactive) and 76.4% (inactive). With CC(=O)Oc1cc(C(=O)O)cc(OC(C)=O)c1OC(C)=O the growth was 96.7% (inactive) and 98.2% (inactive). With CCN(CC)C(=O)c1cccnc1 the growth was 116% (inactive). O=C(Nc1cccc(Cl)c1)c1cc2ccccc2cc1O was tested, and the growth was 5.45% (active) and -9.87% (active). For Cn1c(SSc2ccc(-c3cccnc3)n2C)ccc1-c1cccnc1, the growth was 95.8% (inactive) and 104% (inactive). With CN1CCN(CCC=C2c3ccccc3Sc3ccc(S(=O)(=O)N(C)C)cc32)CC1 the growth was 36.7% (inactive) and 56.9% (inactive). For Oc1c(Cl)cc(Cl)cc1Sc1cc(Cl)cc(Cl)c1O, the growth was 73.2% (inactive) and 36.9% (inactive) and 85.2% (inactive). Cn1c(=O)n(-c2ccc(C(C)(C)C#N)cc2)c2c3cc(-c4cnc5ccccc5c4)ccc3ncc21 was tested, and the growth was -14.7% (active) and -16.6% (active). In the case of O=C(N/N=C/c1ccccc1)N/N=C/c1ccccc1, the growth is reported as 92.4% (inactive) and 102% (inactive). In the case of COc1ccc(-c2cn[nH]c2-c2cc(OC)c(OC)c(OC)c2)cc1N, the growth is reported as 50.1% (inactive) and 34.7% (inactive). For C1CCCCNCCC1, the growth was 92.5% (inactive). With COc1ccccc1C(C)=O the growth was 89.4% (inactive) and 96.5% (inactive). NS(=O)(=O)c1cc2c(cc1Cl)NC(C(Cl)Cl)NS2(=O)=O (stereo not drawn) was tested, and the growth was 90.7% (inactive) and 87.4% (inactive). For O=C(Oc1cccc(OC(=O)c2ccccc2)c1)c1ccccc1, the growth was 50.4% (inactive) and 90.9% (inactive). For CC1(c2ccc3ccccc3c2)CCC(=O)O1 (stereo not drawn), the growth was 81.1% (inactive). For CC1=C(/C=C/C(C)=C/C=C/C(C)=C/C=N/NC(=S)NC(=S)N/N=C/C=C(C)/C=C/C=C(C)/C=C/C2=C(C)CCCC2(C)C)C(C)(C)CCC1, the growth was -36% (active) and -47.4% (active). CCCCOc1cc(C(=O)NCCN(CC)CC)c2ccccc2n1 was tested, and the growth was 59.1% (inactive) and 78% (inactive). For COc1cc2c(c(OC)c1OC)-c1ccc(OC)c(=O)cc1[C@@H](NC(C)=O)CC2, the growth was 35.8% (inactive) and 44% (inactive) and 21.2% (inactive). With CN1CCN(c2ccc3nc(-c4c(N)c5c(F)cccc5[nH]c4=O)[nH]c3c2)CC1 the growth was 7.59% (active) and 16% (inactive).
